{
  "source": "paper PMC4336329",
  "about": "(PLoS ONE, 2015)",
  "note": "The whole screen tested about 310,000 compounds, of which about 14,000 (4.5%) showed an effect of 50% or more. Effects have a minus sign here. Shown is part of a subset that was picked to be rich in strong results.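 Further: peak tail current of the secondary pulse compared with the same well before compound.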",
  "data": [
    {"biological_target": "human ether-à-go-go-related gene (hERG) potassium channel (human, UniProt Q12809)", "sequence (Q12809 whole entry, looked up)": "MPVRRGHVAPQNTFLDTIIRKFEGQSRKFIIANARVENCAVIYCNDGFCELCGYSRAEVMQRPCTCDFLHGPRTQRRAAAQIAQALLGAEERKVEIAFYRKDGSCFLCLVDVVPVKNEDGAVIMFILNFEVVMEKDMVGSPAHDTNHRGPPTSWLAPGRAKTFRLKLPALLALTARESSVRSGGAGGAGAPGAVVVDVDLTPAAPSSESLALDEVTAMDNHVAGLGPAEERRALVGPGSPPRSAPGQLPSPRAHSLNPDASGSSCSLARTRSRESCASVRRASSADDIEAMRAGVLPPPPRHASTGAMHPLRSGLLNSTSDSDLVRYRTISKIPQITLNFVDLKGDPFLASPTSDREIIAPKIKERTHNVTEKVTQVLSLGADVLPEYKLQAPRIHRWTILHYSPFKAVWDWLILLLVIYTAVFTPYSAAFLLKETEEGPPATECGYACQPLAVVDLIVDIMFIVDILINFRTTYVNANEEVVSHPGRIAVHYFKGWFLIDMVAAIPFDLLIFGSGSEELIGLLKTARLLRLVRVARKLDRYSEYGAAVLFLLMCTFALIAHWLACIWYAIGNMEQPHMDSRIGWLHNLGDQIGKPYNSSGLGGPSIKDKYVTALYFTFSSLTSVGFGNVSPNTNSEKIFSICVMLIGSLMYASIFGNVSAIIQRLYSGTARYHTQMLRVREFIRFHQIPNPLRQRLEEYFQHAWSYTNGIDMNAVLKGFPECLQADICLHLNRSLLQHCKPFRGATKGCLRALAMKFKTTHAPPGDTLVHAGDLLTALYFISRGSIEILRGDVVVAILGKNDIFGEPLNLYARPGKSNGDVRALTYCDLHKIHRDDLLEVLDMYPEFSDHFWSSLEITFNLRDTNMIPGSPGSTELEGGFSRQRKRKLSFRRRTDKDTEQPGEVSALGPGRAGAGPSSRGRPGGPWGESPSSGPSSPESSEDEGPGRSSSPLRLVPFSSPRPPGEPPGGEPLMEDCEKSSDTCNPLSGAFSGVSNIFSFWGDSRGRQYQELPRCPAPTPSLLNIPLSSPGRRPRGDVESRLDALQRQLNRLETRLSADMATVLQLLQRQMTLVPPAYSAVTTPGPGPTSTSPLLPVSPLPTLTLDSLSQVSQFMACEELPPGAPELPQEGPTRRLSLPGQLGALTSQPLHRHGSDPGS", "experiment": "primary screen, population patch clamp on CHO cells stably expressing hERG; higher = less effect of the substance", "units": {"hERG current change (%, negative = inhibition) at 10uM": "%"}, "values": [
      {"smiles": "Cc1ccc(S(=O)(=O)N2CCN(C(=O)CN3CCN(C)CC3)C2)cc1", "hERG current change (%, negative = inhibition) at 10uM": 14.1},
      {"smiles": "O=C1CCC([N+](=O)[O-])C(c2ccc(-c3ccccc3)cc2)N1", "note": "(stereo not drawn)", "hERG current change (%, negative = inhibition) at 10uM": -11.3},
      {"smiles": "Cl.Cn1nnnc1SCCNCc1ccccc1OCc1ccc(Cl)cc1", "hERG current change (%, negative = inhibition) at 10uM": -53.4},
      {"smiles": "CC1CCN(CCc2nc3cc(NS(=O)(=O)c4ccc(F)cc4)ccc3n2C)CC1", "hERG current change (%, negative = inhibition) at 10uM": -70.8},
      {"smiles": "O=C(NCC(c1cccs1)N1CCOCC1)c1cn(-c2ccccc2)nc1-c1ccc(F)cc1", "note": "(stereo not drawn)", "hERG current change (%, negative = inhibition) at 10uM": -1.67},
      {"smiles": "COc1ccc(OC)c2[nH]c(=O)c(CCNC(=O)c3ccc4c(c3)OCO4)cc12", "hERG current change (%, negative = inhibition) at 10uM": -10.2},
      {"smiles": "O=C(CCS(=O)(=O)c1ccc(Br)cc1)N1CCCCCC1", "hERG current change (%, negative = inhibition) at 10uM": -25.3},
      {"smiles": "Cn1nc(C(=O)Nc2cccc(C(=O)NC3CC3)c2)c2ccccc2c1=O", "hERG current change (%, negative = inhibition) at 10uM": -35.3},
      {"smiles": "Cc1cc(C(=O)NNc2c(Cl)cccc2Cl)no1", "hERG current change (%, negative = inhibition) at 10uM": 3.46},
      {"smiles": "O=C(c1cn[nH]c1)c1cc(F)ccc1O", "hERG current change (%, negative = inhibition) at 10uM": -2.62},
      {"smiles": "OCC1(Cc2cccc(Cl)c2)CCCN(Cc2ccc3cc(F)ccc3n2)C1", "note": "(stereo not drawn)", "hERG current change (%, negative = inhibition) at 10uM": -23.8},
      {"smiles": "CC(=O)Nc1nc(C)c(CCCOc2ccc([N+](=O)[O-])cc2)c(=O)[nH]1", "hERG current change (%, negative = inhibition) at 10uM": 0.762},
      {"smiles": "O=C(c1cc(N2C(=O)C3C4CCC(C4)C3C2=O)ccc1Cl)N1CCCCCC1", "note": "(stereo not drawn)", "hERG current change (%, negative = inhibition) at 10uM": 3.82},
      {"smiles": "CCCCn1c(O)c(C(C)=NC(Cc2c[nH]c3ccccc23)C(=O)OC)c(=O)[nH]c1=O", "note": "(stereo not drawn)", "hERG current change (%, negative = inhibition) at 10uM": -52.1},
      {"smiles": "COC(=O)C1C(=O)NC(SC)=C(C#N)C1c1ccccc1", "note": "(stereo not drawn)", "hERG current change (%, negative = inhibition) at 10uM": 8.09},
      {"smiles": "Cc1ccc(-n2c(-c3ccncc3)n[nH]c2=S)c(C)c1", "hERG current change (%, negative = inhibition) at 10uM": 13.7},
      {"smiles": "CC(=O)c1ccc(Nc2c3c(c(C#N)c4nc5ccccc5n24)CCC3)cc1", "hERG current change (%, negative = inhibition) at 10uM": -73.2},
      {"smiles": "COc1cc(C(=O)OCC(=O)N2CCC(Cc3ccccc3)CC2)cc(OC)c1OC", "hERG current change (%, negative = inhibition) at 10uM": -16.9},
      {"smiles": "CC(C)c1ccc(-c2csc(NC(=O)c3cccs3)c2C(=O)O)cc1", "hERG current change (%, negative = inhibition) at 10uM": 18.3},
      {"smiles": "CCOc1ccccc1-n1nnnc1SCC(=O)NCC1(N2CCOCC2)CCCCC1", "hERG current change (%, negative = inhibition) at 10uM": -67.7},
      {"smiles": "COc1ccc(OC)c(S(=O)(=O)Nc2cccc(-c3ccc4nncn4n3)c2)c1", "hERG current change (%, negative = inhibition) at 10uM": 18.7},
      {"smiles": "Nc1nc2ccccc2n1/N=C/c1ccc([N+](=O)[O-])s1", "hERG current change (%, negative = inhibition) at 10uM": -1.38},
      {"smiles": "CCOC(=O)c1cc(-c2ccncc2)nc2c1c(C)nn2-c1ccccn1", "hERG current change (%, negative = inhibition) at 10uM": -63.3},
      {"smiles": "CC(C)c1ccc(NC(=O)c2cc3c(=O)n(C)c4ccccc4c3n2C)cc1", "hERG current change (%, negative = inhibition) at 10uM": 6.96},
      {"smiles": "OC(COCc1cccs1)CN1CCN(c2cccc(C(F)(F)F)c2)CC1", "note": "(stereo not drawn)", "hERG current change (%, negative = inhibition) at 10uM": -69.6},
      {"smiles": "CC(C)(C)c1ccc(-c2nnc(SCC(=O)c3ccc4c(c3)OCCO4)o2)cc1", "hERG current change (%, negative = inhibition) at 10uM": 12.3},
      {"smiles": "O=C1C2C3C=CC(C3)C2C(=O)N1/N=C/c1cn(Cc2ccc(F)cc2)c2ccccc12", "note": "(stereo not drawn)", "hERG current change (%, negative = inhibition) at 10uM": 5.84},
      {"smiles": "Cc1cc(S(=O)(=O)Nc2ccc3c(c2)COC3=O)ccc1F", "hERG current change (%, negative = inhibition) at 10uM": 7.2},
      {"smiles": "CCN(CC)C(=O)c1ccc(S(=O)(=O)NCc2cccnc2)cc1", "hERG current change (%, negative = inhibition) at 10uM": 13.9},
      {"smiles": "CSc1cccc(NC(=S)N2CCC(N(C)C3CCCCCC3)CC2)c1", "hERG current change (%, negative = inhibition) at 10uM": -62.9},
      {"smiles": "O=C(c1ccc(OC2CCN(CCc3ccccc3)CC2)cc1)N1CCCC(O)C1", "note": "(stereo not drawn)", "hERG current change (%, negative = inhibition) at 10uM": -2.05},
      {"smiles": "Cc1ccc(C(=O)N2CCC(C(=O)NCc3ccco3)CC2)cc1", "hERG current change (%, negative = inhibition) at 10uM": -11.3},
      {"smiles": "COc1ccc(N(CC(=O)Nc2ccccc2C(=O)N2CCOCC2)S(=O)(=O)c2ccc(F)cc2)cc1", "hERG current change (%, negative = inhibition) at 10uM": -44.6},
      {"smiles": "COc1ccc2c(c1)[nH]c1c(C)nccc12.Cl", "hERG current change (%, negative = inhibition) at 10uM": -28},
      {"smiles": "Cc1ccc(NC(=O)c2cc([N+](=O)[O-])ccc2NCc2cccnc2)cc1Cl", "hERG current change (%, negative = inhibition) at 10uM": -41.7},
      {"smiles": "CCOc1ccc(C(CC(=O)O)NC(=O)c2ccco2)cc1", "note": "(stereo not drawn)", "hERG current change (%, negative = inhibition) at 10uM": 11},
      {"smiles": "O=C(Nc1cccc(F)c1)/C(=C\\c1cccnc1)NC(=O)c1ccco1", "hERG current change (%, negative = inhibition) at 10uM": -22.4},
      {"smiles": "O=C(Cn1c2ccc(F)cc2c2nc3n(c(=O)c21)CCS3)Nc1ccccc1C(F)(F)F", "hERG current change (%, negative = inhibition) at 10uM": 15.6},
      {"smiles": "Cn1c(=O)c2c3c(sc2n2c(SCc4ccccc4)nnc12)CCCC3", "hERG current change (%, negative = inhibition) at 10uM": -9.93},
      {"smiles": "CC1CC(C)CN(C(=O)CCC(=O)Nc2nnc(C(C)C)s2)C1", "note": "(stereo not drawn)", "hERG current change (%, negative = inhibition) at 10uM": 12.6},
      {"smiles": "O=C(NC1CCCN(Cc2ccc(Cl)cc2)C1)c1cnc2ccccn2c1=O", "note": "(stereo not drawn)", "hERG current change (%, negative = inhibition) at 10uM": -21.8},
      {"smiles": "CCOC(=O)c1cnc2c(OC)cccc2c1N1CC(C)CC(C)C1", "note": "(stereo not drawn)", "hERG current change (%, negative = inhibition) at 10uM": -17.1},
      {"smiles": "O=C(COc1ccccc1)Nc1ccc2c(c1)C(=O)N(CC1CCCO1)C2=O", "note": "(stereo not drawn)", "hERG current change (%, negative = inhibition) at 10uM": 6.03},
      {"smiles": "O=C(NCCC(=O)N1CCN(c2cccc(Cl)c2)CC1)c1ccc(Br)cc1", "hERG current change (%, negative = inhibition) at 10uM": -55},
      {"smiles": "Cn1c(OCc2cccnc2)nc2c1c(=O)n(Cc1ccc(Br)cc1)c(=O)n2C", "hERG current change (%, negative = inhibition) at 10uM": -57.3},
      {"smiles": "Clc1ccc(C(c2nnnn2C2CCCC2)N2CCN(Cc3ccncc3)CC2)cc1", "note": "(stereo not drawn)", "hERG current change (%, negative = inhibition) at 10uM": -71.7},
      {"smiles": "Cc1ccc(C(=O)NCCCNC(=O)c2ccco2)cc1C", "hERG current change (%, negative = inhibition) at 10uM": 14.7},
      {"smiles": "N#CCCN(Cc1cccnc1)C(=O)Nc1ccccc1", "hERG current change (%, negative = inhibition) at 10uM": -3.06},
      {"smiles": "O=C1CSC(c2ccccn2)N1c1ccc(F)cc1F", "note": "(stereo not drawn)", "hERG current change (%, negative = inhibition) at 10uM": -0.569},
      {"smiles": "Cc1ccc(C(=O)N2CCCC(Nc3ccc(C)c(C)c3)C2)c(=O)[nH]1", "note": "(stereo not drawn)", "hERG current change (%, negative = inhibition) at 10uM": -50.3},
      {"smiles": "CC(=O)c1cccc(NC(=O)N2CCCC2C(=O)NCc2ccccc2)c1", "note": "(stereo not drawn)", "hERG current change (%, negative = inhibition) at 10uM": 15},
      {"smiles": "O=C(NC1CCCc2ccccc21)c1ccc(Br)cc1", "note": "(stereo not drawn)", "hERG current change (%, negative = inhibition) at 10uM": -7.78},
      {"smiles": "Cc1ccccc1OCC(=O)OCC(=O)Nc1cc(C(F)(F)F)ccc1N1CCOCC1", "hERG current change (%, negative = inhibition) at 10uM": 12.9},
      {"smiles": "CCOc1ccc(CCNC(=O)CS(=O)Cc2nc(-c3ccccc3Cl)oc2C)cc1OCC", "note": "(stereo not drawn)", "hERG current change (%, negative = inhibition) at 10uM": -10.7},
      {"smiles": "CCN(CC)C(=O)c1c(NC(=O)c2ccccc2)sc(C)c1C", "hERG current change (%, negative = inhibition) at 10uM": -6.01},
      {"smiles": "CN1CCN(/N=C/c2c(O)n(Cc3ccc(F)cc3)c(=O)[nH]c2=O)CC1", "hERG current change (%, negative = inhibition) at 10uM": 0.78},
      {"smiles": "O=S(=O)(c1ccccc1)N1CCN(c2cc(-c3ccccc3)nc3ncnn23)CC1", "hERG current change (%, negative = inhibition) at 10uM": -11.8}
    ]}
  ]
}
